Measured values published in PubChem BioAssay.
Records with an inconclusive call do not appear. Active and inactive are the calls of the source.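 The calls were made as follows, unless noted: active = percent response above a set limit, the screen-wide mean plus 3 SD (cut at about 130% in these data); inactive = the rest.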

How the values were obtained:
[1] = yeast TOR pathway RPL19A-GFP modulators, primary screen, cell-based, S. cerevisiae, multiplex flow cytometry (AID 1862; in the data active = percent of DMSO control GFP below about 86%;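 also: lower values mimic rapamycin by blocking the RPL19A rise seen in DMSO cells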); conditions: S. cerevisiae RPL19A-GFP strain, flow cytometry fluorescence, 3 h; at 10 µM; stronger effect = lower value
[2] = modulators of MEP2-GFP levels in yeast, primary screen, S. cerevisiae, multiplex flow cytometry (AID 1867;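 active = GFP response, as percent of the DMSO control, above the screen-wide mean plus 3 SD, about 139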;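 also: median GFP channel fluorescence of barcode-gated MEP2-GFP cells measured by flow cytometry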); conditions: S. cerevisiae MEP2-GFP strain, 3 h, at 10 µM, stronger effect = higher value, 100% means same as DMSO wells
[3] = modulators of CIT2-GFP expression in yeast, primary screen, S. cerevisiae, GFP fusion, multiplex flow cytometry (AID 1870); conditions: 3 h, at 10 µM, stronger effect = higher value;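 also: barcoded CIT2-GFP strain pooled with four other GFP strains with rapamycin as positive control; median GFP fluorescence per well over plate mean of DMSO wells so 100% = DMSO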
[4] = modulators of LAP4-GFP expression in yeast, primary screen, S. cerevisiae, multiplex flow cytometry (AID 1873;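 active = GFP signal, as percent of the solvent control, above the screen mean plus 3 SD, about 149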); conditions: 3 h, at 10 µM, stronger effect = higher value
[5] = modulators of AGP1-GFP expression in yeast TOR pathway, primary screen, cell-based, multiplex flow cytometry, S. cerevisiae (AID 1887;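 active = GFP signal above the screen-wide mean plus 3 SD, that is over about 124.5% of the solvent control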;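 also: AGP1-GFP fusion strain of S. cerevisiae within a five-strain barcoded multiplex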); conditions: 3 h, at 10 µM, stronger effect = higher value
[6] = inhibitors of CD8+ T cell-vesicle binding, pilot screen, LFA-1/ICAM-1 modulator project, MLPCN validation set, flow cytometry (AID 2523;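 active = response below a set limit, under 55% cells CD8-positive and vesicle-bound, and CD8 cells' 90th-percentile brightness under 279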;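 as to vesicle binding response: mean PE anti-B7-1 fluorescence of CD8+ cells relative to row control; 100% = QL9-loaded vesicles with DMSO vehicle in the same plate row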); conditions: 2C mouse CD8+ T cells, at 7 µM, stronger effect = lower value; double positive events: measured here: CD8+/vesicle+ event percentage
[7] = target: Integrin beta-1 (Homo sapiens) + Integrin alpha-4 (Homo sapiens) (UniProt P13612+P05556); test: inhibition of HUTS-21 binding to VLA-4, pilot screen, VLA-4 allosteric modulator project, U937 cells, HUTS-21 mAb, flow cytometry, validation set (AID 2674;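 active = inhibition above 50%, about 3 SD of the validation set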;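 also: antibody binding induced by the VLA-4 ligand LDV present at three times its Kd; 0% = LDV ligand with antibody and no compound and 100% = antibody without LDV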); conditions: HUTS-21 LIBS mAb binding, at 6.7 µM, stronger effect = higher value, binding induced by LDV ligand
[8] = superoxide lowering in aged yeast cells, pilot screen, validation compound set (AID 2706;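 active = superoxide response below 65% of plate, a cut near 3 SD across the whole screen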;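 also: yeast exposed to compound for one week at 30 degrees C before staining; 100% = mean of all compound wells on the same plate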); conditions: S. cerevisiae aging, superoxide DHE fluorescence; at 10 µM; stronger effect = lower value
[9] = target: Beta-adrenergic receptor kinase 1 (Homo sapiens) (UniProt P25098); test: GRK2 binders displacing RNA aptamer, biochemical, validation, human GRK2, bead flow cytometry (AID 488806;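 active = aptamer binding inhibition above 30%, about 3 SD of noise from non-fluorescent compounds; inactive = inhibition at or below 30%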); conditions: bead-bound GRK2, FAM-aptamer displacement, at 10 µM, stronger effect = higher value
[10] = target: Beta-2 adrenergic receptor (Homo sapiens) (UniProt P07550); test: beta2AR agonists driving receptor internalization, pilot screen, cell-based, FAP fluorogen, flow cytometry, validation set (AID 504459;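 active = percent response above 42, roughly 3 SD of non-fluorescent test compounds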;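 also: agonist-driven loss of surface beta2AR via internalization measured by FAP dye flow cytometry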); conditions: Am2.2-beta2AR cells, FAP surface receptor flow cytometry; at 10 µM; stronger effect = higher value
[11] = target: AP-2 complex subunit beta (Homo sapiens) (UniProt P63010); test: inhibitors of arrestin peptide binding to AP2, pilot screen, biochemical, validation set, GST-AP2 beads, flow cytometry (AID 504541;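 active = inhibition above 54%, about 3 SD of non-fluorescent compounds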;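 also: AP2 carries R879A mutation and is captured from E. coli lysate; bead-bound FITC arrestin peptide fluorescence measuring arrestin peptide binding to AP2; 0% = DMSO wells and 100% = excess unlabeled arrestin peptide control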); conditions: FITC arrestin peptide, at 10 µM, stronger effect = higher value, AP2 beta2 appendage fragment, R879A mutant
[12] = yeast V-ATPase proton transport modulators, S. cerevisiae, pHLuorin, HTS validation (AID 504600; in the data active = response above about 15%;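 also: plate controls were DMSO for no effect and reference compound for full effect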); conditions: S. cerevisiae pHLuorin cytosolic pH, at 10 µM, stronger effect = higher value
[13] = test system: anti-desmoglein-3 scFv antibody binding to human DSG3; test: inhibitors of anti-DSG3 scFv binding to DSG3, pilot screen, biochemical, validation compound set, bead-based, flow cytometry (AID 588368;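 active = binding below the plate cutoff, the plate median minus 3 SD, with a reading above zero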;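 also: signal is the median channel fluorescence of bead-bound GFP antibody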); conditions: Protein G beads, DSG3-Fc, scFv-GFP binding, at 10 µM, stronger effect = lower value
[14] = inhibitors of fungal efflux pumps CDR1, CDR2, MDR1, pilot screen, validation compound set, multiplex, phenotypic (AID 588506;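 active = efflux inhibition above 0.42, the validation set average plus 4 SD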;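 also: Nile Red retained in cells so higher fluorescence means more efflux inhibition; 0 = negative control wells and 1 = enniatin B 25 µM full block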); conditions: S. cerevisiae pump-expressing triplex, Nile Red efflux flow cytometry; at 10 µM; stronger effect = higher value; the pumps come from Candida albicans
[15] = target: ATP-binding cassette sub-family B member 6 (Homo sapiens) (UniProt Q9NP58); test: ABCB6 transporter inhibitors, pilot screen, K562-ABCB6 cells, flow cytometry, validation set (AID 588550;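 active = inhibition above the screen-wide mean plus 3 SD, about 51%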;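 also: 0% = DMSO wells and 100% = benzethonium chloride 70 µM positive control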); conditions: K562-ABCB6 porphyrin accumulation, 1 h, at 10 µM, stronger effect = higher value
[16] = promoters of myeloid differentiation in arrested cells, primary screen, cell-based, GFP/MAC1 double positive, flow cytometry, validation set (AID 588685;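 active = differentiation response of at least 50%, scaled between solvent and reference control, from cells with both markers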;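 also: compound exposure lasts four days before antibody staining and flow analysis; 0% = DMSO wells and 100% = 5 µM fulvestrant positive control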); conditions: ER-HoxA9 marrow cells, stronger effect = higher value, normalized: vehicle 0, fulvestrant 100

ATP-binding cassette sub-family B member 6 (Homo sapiens), sequence (Q9NP58 whole entry, looked up): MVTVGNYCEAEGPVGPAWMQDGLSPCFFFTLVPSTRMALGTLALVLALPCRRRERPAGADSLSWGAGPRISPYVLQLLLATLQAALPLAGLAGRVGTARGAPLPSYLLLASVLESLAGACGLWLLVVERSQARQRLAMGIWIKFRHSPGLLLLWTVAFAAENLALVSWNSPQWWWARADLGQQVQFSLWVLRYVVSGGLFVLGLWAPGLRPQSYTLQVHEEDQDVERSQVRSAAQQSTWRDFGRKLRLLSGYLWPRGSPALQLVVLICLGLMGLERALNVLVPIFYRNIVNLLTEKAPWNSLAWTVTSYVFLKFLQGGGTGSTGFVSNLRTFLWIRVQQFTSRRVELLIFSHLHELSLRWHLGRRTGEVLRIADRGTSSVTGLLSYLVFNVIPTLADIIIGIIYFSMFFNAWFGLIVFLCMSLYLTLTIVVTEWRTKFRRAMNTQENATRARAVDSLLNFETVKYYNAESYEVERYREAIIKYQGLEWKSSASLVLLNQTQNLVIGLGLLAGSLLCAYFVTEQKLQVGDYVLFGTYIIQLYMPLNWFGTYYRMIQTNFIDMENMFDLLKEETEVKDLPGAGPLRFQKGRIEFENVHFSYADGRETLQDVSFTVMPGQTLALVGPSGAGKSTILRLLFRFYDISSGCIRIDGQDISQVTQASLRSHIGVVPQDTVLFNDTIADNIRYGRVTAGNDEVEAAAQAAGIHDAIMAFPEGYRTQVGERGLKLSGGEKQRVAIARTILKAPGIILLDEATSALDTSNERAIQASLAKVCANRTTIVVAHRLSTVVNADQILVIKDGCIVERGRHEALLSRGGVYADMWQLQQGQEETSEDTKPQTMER
Beta-adrenergic receptor kinase 1 (Homo sapiens), sequence (P25098 whole entry, looked up): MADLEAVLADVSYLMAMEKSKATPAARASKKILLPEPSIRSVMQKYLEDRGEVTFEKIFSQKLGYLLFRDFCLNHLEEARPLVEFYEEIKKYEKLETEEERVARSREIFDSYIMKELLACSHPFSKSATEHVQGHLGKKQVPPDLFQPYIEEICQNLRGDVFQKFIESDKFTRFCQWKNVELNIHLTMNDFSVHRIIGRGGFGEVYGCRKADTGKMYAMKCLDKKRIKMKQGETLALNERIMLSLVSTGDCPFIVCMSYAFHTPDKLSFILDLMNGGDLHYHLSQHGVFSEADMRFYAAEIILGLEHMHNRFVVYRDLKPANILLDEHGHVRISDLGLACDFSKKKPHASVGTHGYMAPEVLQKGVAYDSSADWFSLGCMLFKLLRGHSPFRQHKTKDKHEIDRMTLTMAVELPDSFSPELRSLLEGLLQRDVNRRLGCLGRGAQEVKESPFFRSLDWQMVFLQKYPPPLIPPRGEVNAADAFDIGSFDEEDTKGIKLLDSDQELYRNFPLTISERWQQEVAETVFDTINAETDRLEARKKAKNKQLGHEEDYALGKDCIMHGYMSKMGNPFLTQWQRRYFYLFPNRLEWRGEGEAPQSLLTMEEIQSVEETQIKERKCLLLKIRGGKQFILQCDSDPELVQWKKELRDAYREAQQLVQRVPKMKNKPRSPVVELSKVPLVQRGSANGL
Integrin beta-1 (Homo sapiens) + Integrin alpha-4 (Homo sapiens), sequence (P05556 whole entry, looked up): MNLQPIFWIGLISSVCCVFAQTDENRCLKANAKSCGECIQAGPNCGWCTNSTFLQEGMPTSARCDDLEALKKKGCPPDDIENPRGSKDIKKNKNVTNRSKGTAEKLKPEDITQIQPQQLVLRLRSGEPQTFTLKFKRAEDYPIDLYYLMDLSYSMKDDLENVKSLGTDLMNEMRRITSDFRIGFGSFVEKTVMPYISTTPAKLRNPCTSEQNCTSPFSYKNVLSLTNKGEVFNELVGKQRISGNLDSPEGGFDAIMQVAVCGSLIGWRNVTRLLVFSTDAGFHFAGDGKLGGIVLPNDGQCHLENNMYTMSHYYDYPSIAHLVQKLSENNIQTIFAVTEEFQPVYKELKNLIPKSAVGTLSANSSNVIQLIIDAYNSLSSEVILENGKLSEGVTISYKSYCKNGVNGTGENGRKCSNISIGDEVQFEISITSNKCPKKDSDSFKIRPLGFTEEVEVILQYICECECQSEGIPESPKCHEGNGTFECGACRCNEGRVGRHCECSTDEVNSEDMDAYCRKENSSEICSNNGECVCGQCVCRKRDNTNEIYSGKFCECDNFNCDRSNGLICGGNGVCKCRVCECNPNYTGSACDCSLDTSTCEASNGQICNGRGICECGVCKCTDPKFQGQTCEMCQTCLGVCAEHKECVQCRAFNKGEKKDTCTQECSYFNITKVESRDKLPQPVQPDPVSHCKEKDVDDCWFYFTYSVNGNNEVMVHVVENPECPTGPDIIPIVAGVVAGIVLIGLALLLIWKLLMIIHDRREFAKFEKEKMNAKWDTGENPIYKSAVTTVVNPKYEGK
Integrin beta-1 (Homo sapiens) + Integrin alpha-4 (Homo sapiens), sequence (P13612 whole entry, looked up): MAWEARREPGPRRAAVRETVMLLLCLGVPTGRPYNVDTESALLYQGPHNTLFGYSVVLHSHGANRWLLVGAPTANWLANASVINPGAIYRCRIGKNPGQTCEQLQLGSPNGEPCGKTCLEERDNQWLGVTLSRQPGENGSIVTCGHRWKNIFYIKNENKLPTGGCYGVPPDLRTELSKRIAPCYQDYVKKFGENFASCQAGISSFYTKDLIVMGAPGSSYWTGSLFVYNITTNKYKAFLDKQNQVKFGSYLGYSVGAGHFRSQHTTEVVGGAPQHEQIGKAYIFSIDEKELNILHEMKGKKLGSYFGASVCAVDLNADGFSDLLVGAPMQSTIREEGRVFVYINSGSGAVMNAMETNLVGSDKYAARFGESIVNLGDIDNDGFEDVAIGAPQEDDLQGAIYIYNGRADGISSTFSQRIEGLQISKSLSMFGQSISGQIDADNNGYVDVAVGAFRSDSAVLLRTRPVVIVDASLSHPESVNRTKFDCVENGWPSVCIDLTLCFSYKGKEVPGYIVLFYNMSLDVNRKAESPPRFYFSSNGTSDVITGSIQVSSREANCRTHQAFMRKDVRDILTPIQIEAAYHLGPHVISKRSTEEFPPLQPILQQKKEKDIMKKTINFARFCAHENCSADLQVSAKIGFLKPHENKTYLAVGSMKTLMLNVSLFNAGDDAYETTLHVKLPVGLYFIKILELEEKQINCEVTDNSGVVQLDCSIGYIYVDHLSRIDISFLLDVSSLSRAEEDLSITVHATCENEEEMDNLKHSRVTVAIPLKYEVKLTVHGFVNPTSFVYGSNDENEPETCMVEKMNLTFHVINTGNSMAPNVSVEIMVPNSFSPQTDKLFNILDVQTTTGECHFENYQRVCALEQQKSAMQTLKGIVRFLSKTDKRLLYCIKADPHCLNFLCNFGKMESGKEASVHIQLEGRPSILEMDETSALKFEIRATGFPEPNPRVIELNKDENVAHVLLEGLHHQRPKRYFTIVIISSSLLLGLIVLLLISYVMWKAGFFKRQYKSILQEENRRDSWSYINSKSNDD
AP-2 complex subunit beta (Homo sapiens), sequence (P63010 whole entry, looked up, the tested form may be a part, one chain of several): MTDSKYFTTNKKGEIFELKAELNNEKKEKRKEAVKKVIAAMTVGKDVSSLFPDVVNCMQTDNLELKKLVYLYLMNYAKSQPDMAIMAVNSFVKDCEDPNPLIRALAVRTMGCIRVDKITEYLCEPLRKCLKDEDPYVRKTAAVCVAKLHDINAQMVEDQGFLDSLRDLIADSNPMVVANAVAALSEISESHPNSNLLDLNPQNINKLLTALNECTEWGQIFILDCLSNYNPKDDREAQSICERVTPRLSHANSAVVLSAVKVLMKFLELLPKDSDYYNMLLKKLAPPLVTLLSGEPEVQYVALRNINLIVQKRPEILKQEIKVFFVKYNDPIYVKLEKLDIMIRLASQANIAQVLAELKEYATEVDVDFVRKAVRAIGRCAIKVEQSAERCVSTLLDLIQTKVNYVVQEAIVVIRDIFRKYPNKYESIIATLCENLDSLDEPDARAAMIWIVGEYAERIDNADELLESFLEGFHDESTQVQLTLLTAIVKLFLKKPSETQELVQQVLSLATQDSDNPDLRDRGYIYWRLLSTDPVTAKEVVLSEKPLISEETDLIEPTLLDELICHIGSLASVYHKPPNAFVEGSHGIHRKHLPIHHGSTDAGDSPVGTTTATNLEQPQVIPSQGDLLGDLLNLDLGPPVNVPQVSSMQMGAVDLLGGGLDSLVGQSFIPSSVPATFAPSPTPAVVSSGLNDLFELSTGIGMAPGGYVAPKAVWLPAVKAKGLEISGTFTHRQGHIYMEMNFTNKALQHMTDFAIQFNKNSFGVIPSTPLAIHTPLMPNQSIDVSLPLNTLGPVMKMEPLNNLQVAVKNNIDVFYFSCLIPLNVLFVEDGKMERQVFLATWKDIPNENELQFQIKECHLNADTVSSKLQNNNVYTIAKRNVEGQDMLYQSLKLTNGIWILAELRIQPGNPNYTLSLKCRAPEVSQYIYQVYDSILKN
Beta-2 adrenergic receptor (Homo sapiens), sequence (P07550 whole entry, looked up): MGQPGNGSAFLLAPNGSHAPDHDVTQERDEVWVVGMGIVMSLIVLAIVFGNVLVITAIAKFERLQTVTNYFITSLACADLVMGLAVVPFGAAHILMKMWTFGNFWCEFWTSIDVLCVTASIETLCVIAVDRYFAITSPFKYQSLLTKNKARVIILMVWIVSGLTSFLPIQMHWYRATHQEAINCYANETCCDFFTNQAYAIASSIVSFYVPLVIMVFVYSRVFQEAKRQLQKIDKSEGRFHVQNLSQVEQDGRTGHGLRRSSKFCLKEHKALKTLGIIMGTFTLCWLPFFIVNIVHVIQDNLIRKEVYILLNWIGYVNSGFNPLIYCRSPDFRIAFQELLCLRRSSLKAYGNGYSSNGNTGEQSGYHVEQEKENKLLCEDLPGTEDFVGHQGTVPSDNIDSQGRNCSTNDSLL

SMILES	percent of DMSO control GFP [1]	GFP response vs DMSO [2]	percent response of DMSO control [3]	GFP response vs DMSO [4]	GFP response, % of DMSO [5]	double positive events [6] [%]	vesicle binding response [6]	inhibition [7]	superoxide response (% of plate) [8]	aptamer binding inhibition [9]	response [10]	inhibition [11]	response [12]	binding (% of control) [13]	efflux inhibition (fraction of control) [14]	inhibition [15]	differentiation response [16]
CCn1ccnc1CN(C)Cc1cn(-c2cccc(C)c2)nc1-c1cccc(F)c1	104% (inactive)	95.6% (inactive)	108% (inactive)	92.6% (inactive)	104% (inactive)	63.6	145% (inactive)	-7.79% (inactive)	102% (inactive)	4% (inactive)	-10.5% (inactive)	-10.8% (inactive)	3.23% (inactive)	105% (inactive)	0.11 (inactive)	21% (inactive)	-14.8% (inactive)
COc1ccccc1C(O)c1nccn1C (stereo unspecified)	92% (inactive)	127% (inactive)	106% (inactive)	79.8% (inactive)	93.1% (inactive)	76.2	282% (inactive)	17.1% (inactive)	81.3% (inactive)	4% (inactive)	-3.43% (inactive)	0.35% (inactive)	24.9% (active)	104% (inactive)	-0.35 (inactive)	11% (inactive)	-7.37% (inactive)
COc1ccc(CNC(=O)c2c(O)c3cccc4c3n(c2=O)CCC4)cc1	104% (inactive)	105% (inactive)	93.9% (inactive)	94.4% (inactive)	99.4% (inactive)	57.5	18.9% (inactive)	-7.47% (inactive)	96.7% (inactive)	9% (inactive)	4.63% (inactive)	7.55% (inactive)	-1.56% (inactive)	99.5% (inactive)	0.62 (active)	5% (inactive)	1.17% (inactive)
CC1(C)c2ccccc2N2CC(=O)NC21/C=C/c1ccco1 (stereo unspecified)	101% (inactive)	113% (inactive)	110% (inactive)	100% (inactive)	96.2% (inactive)	64.1	87.6% (inactive)	-23.9% (inactive)	109% (inactive)	0% (inactive)	5.81% (inactive)	-7.94% (inactive)	-1.22% (inactive)	107% (inactive)	-0.16 (inactive)	-36% (inactive)	-3.11% (inactive)
CC1(C)CC(=O)c2c(nc3ccccc3c2N)C1	105% (inactive)	90.9% (inactive)	111% (inactive)	104% (inactive)	99.2% (inactive)	62.1	259% (inactive)	-3.57% (inactive)	89.8% (inactive)	0% (inactive)	-12.4% (inactive)	-2.7% (inactive)	-3.81% (inactive)	102% (inactive)	-0.29 (inactive)	9% (inactive)	0.24% (inactive)
COc1ccccc1N1CCN(CC(O)COc2cccc3ccccc23)CC1 (stereo unspecified)	102% (inactive)	105% (inactive)	98.3% (inactive)	109% (inactive)	118% (inactive)	64.3	192% (inactive)	8.25% (inactive)	97.5% (inactive)	6% (inactive)	-24.7% (inactive)	-5.11% (inactive)	5.97% (inactive)	107% (inactive)	-0.09 (inactive)	-4% (inactive)	4.86% (inactive)
Cc1cc(C)nc(NS(=O)(=O)c2ccc(N)cc2)n1	108% (inactive)	98.3% (inactive)	116% (inactive)	90.1% (inactive)	104% (inactive)	65.7	216% (inactive)	-5.64% (inactive)	95.6% (inactive)	1% (inactive)	-4.61% (inactive)	-9.4% (inactive)	-1.72% (inactive)	90.1% (inactive)	0.11 (inactive)	-1% (inactive)	6.11% (inactive)
CCSC(=O)CCCCCCCCCCCO	101% (inactive)	103% (inactive)	96.4% (inactive)	127% (inactive)	106% (inactive)	59.6	348% (inactive)	20.2% (inactive)	78.1% (inactive)	0% (inactive)	-27.7% (inactive)	41.3% (inactive)	2.69% (inactive)	103% (inactive)	0.17 (inactive)	-2% (inactive)	-13.9% (inactive)
